ELG1 repair inh – qHTS screen for small molecules that inhibit ELG1-dependent DNA repair in human embryonic kidney (HEK293T) cells expressing luciferase-tagged ELG1; HEK293T ELG1-luciferase reporter, luminescence, 16 h; DNA damage induced by 5-fluorouridine; Potency, µM (titrated, usually from 46.1 µM), inactives show at the top dose activity change, negative = inhibition, hits mostly inhibitors; 2.3% of 330,000 active; AID 504467, 2011; note: potency is the fitted concentration of half-maximal effect; nearly all actives have a fitted effect of over 55% in size
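HEK293T cells expressing luciferase-tagged ELG1 (2,000/well) received 5-Fluorouridine plus compound or DMSO for 16 hr at 37 °C. Luciferase was read by ONE-Glo luminescence after 30 min at room temperature.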
TDP1 block – qHTS Assay for Inhibitors of Tyrosyl-DNA Phosphodiesterase (TDP1); Tyrosyl-DNA phosphodiesterase 1 (Homo sapiens), Q9NUW8; recombinant TDP1, AlphaScreen DNA substrate cleavage; Potency, µM (doses to about 130 µM), without a hit: at the highest dose activity change, negative = inhibition, actives largely listed as inhibitors; 0.28% of 350,000 active; AID 485290, 2010; note: potency is the fitted concentration of half-maximal effect; nearly all actives have a fitted effect of over 40% in size
Target sequence (Q9NUW8 whole entry, looked up): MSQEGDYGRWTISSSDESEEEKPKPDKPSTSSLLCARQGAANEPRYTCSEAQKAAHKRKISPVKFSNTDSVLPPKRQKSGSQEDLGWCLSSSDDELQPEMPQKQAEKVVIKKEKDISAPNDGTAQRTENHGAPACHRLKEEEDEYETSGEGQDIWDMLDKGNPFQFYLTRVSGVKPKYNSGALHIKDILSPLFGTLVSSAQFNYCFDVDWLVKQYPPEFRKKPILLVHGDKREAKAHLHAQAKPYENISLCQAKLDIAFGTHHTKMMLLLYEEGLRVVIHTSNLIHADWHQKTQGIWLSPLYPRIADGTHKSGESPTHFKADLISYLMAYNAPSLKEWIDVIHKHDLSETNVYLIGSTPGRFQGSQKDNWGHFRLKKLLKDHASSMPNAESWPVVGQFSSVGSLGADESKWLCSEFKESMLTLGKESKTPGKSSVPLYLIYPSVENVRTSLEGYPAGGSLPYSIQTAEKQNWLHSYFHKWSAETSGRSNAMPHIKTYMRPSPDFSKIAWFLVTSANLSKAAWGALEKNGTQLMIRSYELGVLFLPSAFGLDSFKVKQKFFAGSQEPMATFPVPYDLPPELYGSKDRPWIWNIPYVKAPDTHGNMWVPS
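Enzyme-compound mixtures sat 15 min at room temperature, followed by a 5 min reaction with 15 nM final substrate and 10 min with AlphaScreen beads. Recombinant human Tdp1 was used at 1 nM final.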
Giardia killer – Small Molecules that selectively kill Giardia lamblia: qHTS; Giardia lamblia trophozoite viability; activity change, % at 7.66 µM, hits read low; 0.15% of 340,000 active; AID 540267, 2011; in the data active = activity change below about -80%; inconclusive = between about -30% and that limit;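 note: parasites exposed to compound for two days anaerobically before the ATP read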
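Giardia trophozoites, 100 cells per well, were exposed to compounds for 48 hrs at 37 deg C under anaerobic conditions; viability was then read as ATP content by bioluminescence after 15-30 min at room temperature.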
TDP1 cell CPT – qHTS for Inhibitors of human tyrosyl-DNA phosphodiesterase 1 (TDP1): qHTS in cells in presence of CPT | chicken DT40 Tdp1-/-;hTDP1 cells + 20 nM CPT, ATP luminescence, 48 h | Potency, µM (titrated, usually from 46.2 µM), for inactives: at the highest dose activity change, negative = growth inhibition, most hits filed as inhibitors | 12% of 420,000 active | AID 686979, 2013; note: potency is the fitted concentration of half-maximal effect; nearly all actives have a fitted effect of over 55% in size
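Chicken DT40 Tdp1-/- cells complemented with human TDP1, 400 cells/well, exposed to compounds plus 20 nM camptothecin for at least 48 h at 37 C; viability read as ATP content by CellTiter-Glo luminescence.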
DT40 TDP1 no CPT – qHTS for Inhibitors of human tyrosyl-DNA phosphodiesterase 1 (TDP1): qHTS in cells in absence of CPT; AID 686978, 2013; DT40 Tdp1-/- hTDP1 cells, no CPT, ATP luminescence, 48 h; Potency, µM (doses to about 46.2 µM), for the others: at the highest dose activity change, negative = growth inhibition, most hits filed as inhibitors; 15% of 420,000 active; note: potency is the fitted concentration of half-maximal effect; nearly all actives have a fitted effect of over 55% in size
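Seeded 400 DT40-hTDP1 cells/well (vehicle DMSO, no 20 nM CPT); pinned compounds; ≥48 hr at 37 °C; CellTiter-Glo luminescence as viability measure.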
IL-1B inflam inh – qHTS for Inhibitors of Inflammasome Signaling: IL-1-beta AlphaLISA Primary Screen. activity change, % at 57.5 µM. 4.7% of 360,000 active. THP-1 LPS/ATP IL-1B secretion, AlphaLISA, 16 h; hits give low values; in the data active = activity change below about -50%; inconclusive = mostly about -30% to -49%
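THP-1 cells pretreated 1 hr with compounds (up to 57.5 uM final), then stimulated with LPS (250 ng/mL final) plus ATP (1.25 mM final); secreted IL-1B measured by AlphaLISA after 16 hr, decreased signal indicating inhibition.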
Starred values were filed as active, the others as inactive; ? = inconclusive; nt = not tested or not shown; [ ] = dose if it differs, or a comment. In the library only some 19% were active in any assay of this set; here they are far more common. Unless noted, calls come from the whole dose curve; as a rule, active = well fitted curve in the direction sought with a large enough effect; inconclusive = small, poorly fitted or top-dose-only effect, or another doubt; inactive = no such curve, though single readings can be large; an effect the other way counts as inactive or inconclusive. % is set by controls: 0 for no effect and ±100 for the full control effect.

SMILES | ELG1 repair inh | TDP1 block | Giardia killer | TDP1 cell CPT | DT40 TDP1 no CPT | IL-1B inflam inh
COc1ccc(N2CC(NC(=O)Cc3cccs3)CC2=O)cc1 (stereo not given) | nt | -7.8% | nt | -5.5% | -4.2% | nt
COc1cc(-c2noc(-c3ccc(NCCc4ccccc4)c([N+](=O)[O-])c3)n2)cc(OC)c1OC | nt | 0.0% | nt | 5.17µM* | 4.11µM* | nt
Cc1nc2ccc(NC(=O)c3ccc(Br)o3)cc2s1 | ? | 3.8% | -25.8 | -15.6% | ? | -57.4*
CCCCOc1ccc(C(=O)N(Cc2nc(-c3ccc(Cl)cc3)no2)C(C)C)cc1 | nt | 2.5% | nt | ? | ? | nt
Cc1[nH]nc(SCC(=O)Nc2ccc(C#N)cc2)c1[N+](=O)[O-] | 29.1% | 3.4% | 3.9 | -12.1% | 19.2% | 12.8
COc1ccc(C(=O)N2CCN(c3nc4cc(C)ccc4cc3C#N)CC2)c(OC)c1 | ? | 6.8% | 12.7 | 16.4µM* | 16.4µM* | -59.1*
COc1ccc(-c2cc(C(F)(F)F)nc(SCC(=O)N3CCC(C)CC3)n2)cc1 | nt | -3.2% | nt | ? | ? | nt
N/C(=N\c1nc2ccccc2o1)NC(=O)/C=C/c1ccccc1 | -16.0% | 5.5% | -11.6 | ? | 18.4µM* | -12.4
O=C(CSc1n[nH]c(-c2ccccc2Cl)n1)N1CCN(c2ccccc2F)CC1 | nt | 5.4% | nt | -22.1% | ? | nt
CCN1CCCC1CNC(=O)c1cc2c(-c3ccc(Cl)cc3)nn(C)c2s1 (stereo not given) | -0.7% | 3.9% | 37.0 | 18.4µM* | 18.4µM* | -84.8*
O=C(NCCO)c1cc2c([nH]c3ccccc32)c(-c2ccccc2)n1 | ? | nt | -0.5 | ? | 16.4µM* | ?
COc1ccccc1C(=O)OCC(=O)N1CCC(Cc2ccccc2)CC1 | ? | 0.7% | -5.0 | ? | ? | 0.0
CCN(C(=O)CSc1nnc(-c2ccc(Cl)cc2)o1)c1ccccc1 | nt | -7.8% | nt | ? | 20.6µM* | nt
COCCNc1nc(SC)nc2sc3c(c12)CCN(C)C3 | 10.7% | nt | 45.6 | -11.3% | -3.4% | 0.0
Cc1nn(C)cc1/C=N/NC(=O)C(C)(C)Oc1ccc(Cl)cc1 | 0.8% | 4.9% | 3.5 | -10.2% | -8.2% | 7.0
Clc1ccc(/C=C/c2nc3ccccc3[nH]2)c(Cl)c1 | ? | -4.0% | ? | 13µM* | 18.4µM* | ?
Cc1cccn2c(=O)nc(SCC(=O)N3CCC(Cc4ccccc4)CC3)nc12 | -21.5% | nt | -3.5 | ? | ? | -24.1
N#Cc1c(C(F)(F)F)cc(=O)n2c1[nH]c1ccccc12 | -20.0% | 1.5% | 7.9 | 13µM* | 14.6µM* | -73.6*
CC(C(=O)N1CCN(Cc2ccc3c(c2)OCO3)CC1)n1cc([N+](=O)[O-])cn1 (stereo not given) | -5.1% | 10.5% | -15.5 | 7.9% | -8.8% | 28.9
C=CC1(C)CN(Cc2ccco2)S(=O)(=O)c2c(F)cccc2O1 (stereo not given) | nt | nt | -11.9 | 18.4µM* | ? | -1.7
COC(=O)c1cc(S(=O)(=O)NCc2cccc(Br)c2)c[nH]1 | 7.5% | 1.4% | 19.3 | -21.8% | 6.7% | -9.8
O=C(NC(=S)N1CCCC1)c1ccc(Cl)cc1 | 24.2% | 3.1% | -7.8 | -17.4% | -22.2% | 5.2
CCn1c2ccccc2c2cc(CN3CCN(S(=O)(=O)CC)CC3)ccc21 | -19.6% | 2.7% | nt | nt | nt | nt
Cc1ccccc1C(=O)N1CCc2c(cnc(C)c2CNC(=O)c2ccc3c(c2)OCO3)C1 | nt | nt | nt | 6.2%[9.04 µM] | -23.6% | nt
Cc1cc2oc(C(=O)Nc3ccc(S(=O)(=O)Nc4onc(C)c4C)cc3)cc(=O)c2cc1C | nt | 6.1% | nt | 11.5% | -0.9% | nt
SMILES | ELG1 repair inh | TDP1 block | Giardia killer | TDP1 cell CPT | DT40 TDP1 no CPT | IL-1B inflam inh
Nc1nc(-c2ccccc2)c(N=Nc2ccccc2Cl)s1 | 6.1% | 10.3% | 2.2 | -16.5% | 16.4µM* | -63.8*
CC(C)/C=C1\CC/C(=C\c2cccnc2)C1=O | ? | 1.2% | 0.4 | ? | 20.6µM* | -9.8
COc1ccc(C)cc1NC(=O)c1cc(S(=O)(=O)N2CCC(C)CC2)ccc1F | nt | -2.6% | nt | 16.4µM* | 20.6µM* | nt
CC1(C)Cc2c(C#N)c(N3CCCC3)nc(-c3ccco3)c2CO1 | ? | -1.2% | nt | nt | nt | nt
CCOc1ccc2nc(N3CCCCCC3)sc2c1 | ? | 1.0% | 8.9 | -25.6% | -27.2% | -16.3
Cc1ccc(-n2ncc(C(=O)NCCCN3CCN(C)CC3)c2C2CCN(C(=O)OC(C)(C)C)CC2)c(C)c1 | nt | 2.1% | nt | ? | ? | nt
CCOC(=O)c1nn2c(C(F)(F)F)cc(-c3ccc(C)cc3)nc2c1Cl | nt | -1.3%[12.3 µM] | nt | 0.3% | -13.3% | nt
COCc1ccc(C(=O)N2CCCC(C(=O)c3ccc(Cl)cc3C)C2)o1 (stereo not given) | ? | 2.2% | ? | ? | ? | 26.2
Cc1ccc(C(=O)CSc2nnc3ccc4ccccc4n23)cc1 | nt | -4.7% | nt | ? | 16.4µM* | nt
CCOC(=O)c1c(C)[nH]c(C)c1C(=O)COC(=O)C1CCCN1S(=O)(=O)c1ccccc1F (stereo not given) | -22.1% | 7.4% | 0.1 | 11.6µM* | 14.6µM* | 27.3
COc1ccc(CNC(=O)c2cc(-c3ccc(C)cc3)nc3n[nH]c(-c4ccc(Br)cc4)c23)cc1 | nt | -1.5% | nt | -12.5% | -1.1% | nt
Cc1cc(S(=O)(=O)NCc2ccccc2)ccc1OCC(=O)Nc1cccc([N+](=O)[O-])c1 | ? | ? | 11.4 | 18.4µM* | 20.6µM* | ?
